# Results reported in ChEMBL document CHEMBL4513216, “Probing the Open Global Health Chemical Diversity Library for Multistage-Active Starting Points for Next-Generation Antimalarials” (ACS Infect Dis, 2020).
# Screen size: about 68,000 compounds; about 2,700 (4%) showed an effect of 50% or more. The sample holds strong results, similar compounds and a random draw of the others, so the mix is not that of the screen.
# Test system: Plasmodium berghei
# Assay: Screen against P. berghei liver stage (PbLuc), transformed with Luciferase, at 2uM
# Type: functional, HepG2
# Conditions: tested at 2 uM
row,Structure (SMILES),INHIBITION [%]
1,O=C(CNC(=O)c1ccccc1F)NCc1ccccn1,-20.05
2,COc1cc(F)ccc1C(C(=O)O)N(C)Cc1ccon1 (stereo not given),12.55
3,O=C(Cc1ccc2c(c1)OCO2)N1CCCN(c2ccccc2)CC1,-50.86
4,CCc1nc2ccccc2n1C(CC)C(=O)N(C)Cc1noc(C)n1 (stereo not given),-0.85
5,FC(F)(F)C1CCc2nnc(CNCc3ccsc3)n2C1 (stereo not given),-14.84
6,CC(=O)N1CC(C)CN(C(=O)c2cccnc2C)c2ccccc21 (stereo not given),-5.98
7,CC(=O)N1CCN(C(=O)CN2CCCC2c2c(C)nn(C)c2C)CC1 (stereo not given),60.6
8,COc1cccc(CN2CCCC2c2c(C)nn(C)c2C)c1 (stereo not given),61.53
9,COc1ccc(NC(=O)c2nc3ccccc3n(C)c2=O)cc1OC,9.85
10,O=C(NCC1CCC(c2nnc(-c3cccnc3)o2)CC1)C1CC1 (stereo not given),43.77
11,Cc1nc(NCc2noc(C3CCCO3)n2)c2sccc2n1 (stereo not given),61.69
12,Cc1nc(CNc2ncc(Br)cn2)n[nH]1,33.78
13,CCOc1cc(NC(=O)N(C)Cc2ncnn2C)ccc1C,31.51
14,CC1(C)COCCN1C(=O)CCc1nc(-c2ccccn2)no1,-4.89
15,CC(C)(C)C(=O)NS(=O)(=O)c1ccc(C#N)c(C(F)(F)F)c1,1.52
16,O=C(C1CCCCC1)N1CCC2(CC1)CNCc1ccccc12,31.27
17,Cc1cnn(CC2CCCN2C(=O)CCc2ccc3c(c2)OCO3)c1 (stereo not given),-26.45
18,O=C(CN1CCOC(CNc2cccnn2)C1)NCc1ccccn1 (stereo not given),33.12
19,Cc1cc(C(=O)N2CCOC[C@H](Oc3cccnc3)C2)c(C(F)(F)F)o1,19.42
20,COCCN1CCOCC12CCN(C(=O)c1ccoc1)CC2,52.62
21,O=C(COC[C@]12COC[C@H]1CN(C1CCC1)C2)N1CCCC1,-37.65
22,COC[C@]12COC[C@H]1CN(C(=O)C1CC(F)(F)C1)C2,-22.65
23,COCCNC(=O)c1cnc(N(C)C)nc1C,12.85
24,c1ccc(N2CC[C@@H]3CN(Cc4ccncc4)CCO[C@@H]3C2)cc1,-19.36
25,Cc1cccc(C(C(=O)NCCCc2nnc3ccccn23)N(C)C)c1 (stereo not given),-0.59
26,O=C(CC1CC1)N1CCO[C@H]2[C@H](OCCCn3cccn3)CC[C@@H]21,37.74
27,Clc1ccccc1OCCc1cc(C2CCNC2)n[nH]1 (stereo not given),16.14

row,Structure (SMILES),INHIBITION [%]
1,CCn1cc(-c2nn3c(C(F)(F)F)nnc3s2)cn1,-21.49
2,N#Cc1ccccc1N1CCCN(C(=O)CCc2ccco2)CC1,75.56
3,NC(=O)NCCC(=O)N1CCC(c2cc(-c3ccccc3Cl)n[nH]2)CC1,31.25
4,O=C(c1cc(C2CC2)[nH]n1)N1CCN(Cc2ccc(Cl)cc2)CC1,59.99
5,O=C(NCCc1nnc2n1CCC2)NCC1(c2cccc(F)c2)CC1,-14.15
6,Cc1nc(CC(C)C)cc(C(=O)N2C[C@@H](CN(C)C)[C@@H](CO)C2)n1,3.46
7,Cn1cc(N2CCC3(CCN(C(=O)[C@H]4CCCO4)C3)C2=O)cn1 (stereo not given in full),-28.81
8,CC(=O)N[C@H]1C[C@@H](c2nc(-c3ccc4c(c3)OCO4)no2)N(C)C1,57.31
9,Cc1cc(CN2CCC(C3Nc4ccccc4S(=O)(=O)N3)CC2)oc1C (stereo not given),22.81
10,FC(F)(F)c1nc(NC2CCc3ncnn3C2)c2ccccc2n1 (stereo not given),-8.8
11,CN(Cc1ccco1)[C@@H]1CN(Cc2ccoc2)C[C@@H]2CCCO[C@@H]21,-11.13
12,CCC(CC)CNCC1(S(C)(=O)=O)CCOCC1,59.99
13,COCCNc1nc2c(c(NCCc3cccs3)n1)CCNCC2,-15.37
14,COc1cccc(CCNCc2c(C)nn(C)c2N(C)C)c1,67.59
15,N#Cc1ccc(OC2CCN(C(=O)c3ccccc3Cl)CC2)nc1,54.47
16,Cc1nc(CO[C@H]2CN(C(=O)c3cccn3C)[C@@H]3COC[C@H]23)cs1,36.75
17,Cc1cc(C(F)(F)F)nc(CCNC(C)Cn2ccnc2)n1 (stereo not given),-15.14
18,Cc1cccc(CN2CCC3(CC2)NC(=O)C[C@H]3c2cnn(C)c2)n1,14.65
19,CC(C)OC(=O)CC(NC(=O)CCn1cccn1)c1ccccc1 (stereo not given),67.28
20,CCN(CC)C(=O)c1cc(Br)cc(S(=O)(=O)N2CCOCC2)c1F,0.48
21,CN(C)c1cc2c(nn1)CCN(C(=O)C1Cc3ccccc3S1)C2 (stereo not given),65.77
22,CN(Cc1cnc(N)nc1)C(=O)c1coc(COc2ccccc2)n1,-31.73
23,CC1=C[C@@H](CC#N)[C@H](C(C)C)C[C@H]1CC(=O)N1CCN(C)CC1,62.8
24,Cc1nc(N2CCCC2C(=O)NC(C)(C)CO)nc2ccccc12 (stereo not given),26.49
25,Cc1ccc(CC(=O)N2CCCN(Cc3nccn3C)CC2)cn1,5.72
26,CCC(=O)c1ccc(OCC(=O)NC(C)c2nnc(C)[nH]2)cc1 (stereo not given),-20.29
27,O=C(c1ccc(-c2nc[nH]n2)cc1)N1CC[C@H](CO)[C@@H](O)C1,-94.13

row,Structure (SMILES),INHIBITION [%]
1,CN(Cc1ccc(F)cc1F)CC(C)(CO)CO,38.67
2,Cc1nc(CC(C)C)cc(C(=O)N2C[C@@H](N(C)C)[C@H](C(C)C)C2)n1,0.55
3,COc1ccc2c(ccn2CCC(=O)/N=c2\[nH]nc(C3CCCO3)s2)c1 (stereo not given),1.57
4,Cc1ccc(CN(Cc2ccccn2)C(=O)C2CCCCCN2C)s1 (stereo not given),-42.41
5,CCOc1ncccc1CNC(=O)c1cc(C)on1,22.75
6,CC1COCCN1C(=O)COc1ccc(Oc2ccccn2)cc1 (stereo not given),41.88
7,Cn1cc(C(=O)NCc2cn3c(n2)CN(Cc2ccncc2)CC3)cn1,12.38
8,Cc1cccc(S(=O)(=O)N2CSCC2C(=O)NC(C)(C)C)c1 (stereo not given),55.18
9,c1ccc(CN2Cc3[nH]nc(COc4cccnc4)c3C2)nc1,18.6
10,Cc1cc(-c2nc(-c3cccc(CN4CCOCC4)c3)no2)no1,53.19
11,Cc1csc(NC(=O)c2cnc(C3CCCN3)cn2)n1 (stereo not given),14.47
12,CCn1nc(C)cc1C(=O)N1CCC(Nc2ccc(C)nn2)CC1,-7.05
13,CC(C)CN1CCC(c2nnc(CN3CCCC3)n2C2CC2)CC1,8.03
14,CCC(NC(=O)C1CCN(S(C)(=O)=O)CC1)c1ccc(OC)cc1 (stereo not given),19.7
15,Cc1n[nH]c2c1C(c1ccncc1)SCC(=O)N2 (stereo not given),19.08
16,CCCc1nc(C(C)(C)NC(=O)C2CC(=O)N(CC)C2)no1 (stereo not given),-2.17
17,CC1(C)CN(C(=O)c2ccc3nncn3c2)CCS1,-17.04
18,CC(O)CNC(=O)CCc1nc2ncccc2[nH]1 (stereo not given),17.33
19,O=C(Cc1ccccc1Cl)Nc1cnn(C2CCOC2)c1 (stereo not given),2.49
20,COc1ccc2c(ccn2CCC(=O)NCc2ccc(C(=O)O)cc2)c1,42.94
21,Cc1ccc(S(=O)(=O)NC[C@H]2OC[C@@H](NCc3ccncc3)[C@@H]2O)cc1,16.47
22,NC(=O)CCOc1ccc(NC(=O)c2ccccc2OC(F)F)cc1,58.14
23,Cc1ncc(CN2CCC(c3nc4cc(Cl)ccc4o3)CC2)s1,56.38
24,CC(C)NC(=O)N1CCCC2(CCCCN2)C1 (stereo not given),21.75
25,CN(C)C(=O)N1CCC2(CCCN(Cc3cnn(C)c3)C2)C1 (stereo not given),40.67
26,Cc1ccc(Oc2ncccc2C(=O)O)c(C)c1,50.61
27,COC(=O)CCNC(=O)c1cnc(Cc2ccc(F)cc2)s1,-9.47

row,Structure (SMILES),INHIBITION [%]
1,OC1(CN2CCCC(Cn3cncn3)C2)CCCCC1 (stereo not given),19.9
2,Cc1cc(C)cc(-c2cc(C3CCOC3)c(C#N)c(N)n2)c1 (stereo not given),59.27
3,Cc1cc(C)n(C2CN(CC(O)c3ccc(S(C)(=O)=O)cc3)C2)n1 (stereo not given),-3.06
4,O=C(Nc1cccnc1)[C@H]1C[C@H]2OCC[C@H]2N(Cc2ccc(F)cc2)C1,26.62
5,Cc1ccccc1-c1cncc(C2CCN(C3CCOCC3)CC2)n1,8.63
6,O=C([C@@H]1CCCO1)N1CCOCC2(CCN(Cc3cccnc3)C2)C1 (stereo not given in full),-31.3
7,COc1ncccc1CNC(=O)NCCNC(=O)c1ccco1,39.92
8,CC(C)(C)C1CCC(O)(CNC(=O)CCS(C)(=O)=O)CC1 (stereo not given),-16.28
9,Cc1cc(C)n(CC2CN(Cc3nc(C4CC4)no3)CCO2)n1 (stereo not given),37.31
10,O=C(c1cc(=O)c(OCc2ccccc2F)co1)N1CCSCC1,36.6
11,COc1ccc(CN2CCC(c3cc(O)nc(C)n3)C2)c(F)c1 (stereo not given),-30.34
12,Cn1c(N2CCOCC2)nc2cc(C(=O)N3CC(O)CO3)ccc21 (stereo not given),-23.4
13,COc1cccn(CC(=O)N(C)Cc2ccoc2)c1=O,-33.11
14,Cc1ccc(C(=O)N2CCC3(CCN(c4ccsc4)C3=O)C2)cn1 (stereo not given),52.66
15,Cc1nn(C)cc1C(=O)N1CCCn2nc(CN3CC[C@H](F)C3)cc2C1,-11.76
16,Cn1ncc2c1NC(=O)CC2c1ccc(O)cc1 (stereo not given),16.01
17,CCc1nnsc1C(=O)NC1CCN(c2ccccn2)CC1,11.97
18,COc1cc(OC)cc(C(=O)NCc2nn(C)c3c2COCC3)c1,-63.73
19,COCCCn1cnnc1C(C)NC(=O)c1[nH]c2ccc(C)cc2c1C (stereo not given),23.6
20,Cc1nsc(C(=O)NCCc2ccccc2)n1,-7.16
21,Cn1nnc2cc(C(=O)NS(=O)(=O)c3cccc(C#N)c3)ccc21,-40.9
22,c1ccc(-c2nc(CN3CCOC(Cn4cncn4)C3)cs2)cc1 (stereo not given),31.57
23,Cc1nccn1C1CCCN(C(=O)c2ccc3nnc(C)n3c2)C1 (stereo not given),6.12
24,Cc1ccccc1C(CC(=O)NCC(N)=O)c1ccccc1 (stereo not given),57.59
